Test results from the supplement of paper PMC11732987, “Enantioselective OTUD7B fragment discovery through chemoproteomics screening and high-throughput optimisation” (Communications Chemistry, 2025).

How the values were obtained:
Experiment in all cases: log2 ratio of Biotin-Ahx-Ub-VS probe labelling (fragment/DMSO); higher = less target engagement (more negative = stronger competition), active = hit call of the paper (q ≤ 0.05, log2 ratio ≤ -1)
Conditions in all cases: compound concentration: 200 uM; treatment time: 3 h
[1] = molecular target: USP34 (UniProt Q70CQ2)
Procedure, shortened: (§1)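 Each value is an average log2 ratio of fragment to vehicle, tested by unpaired t-test. The underlying Spectronaut label-free quantities were global-median-normalised, and only proteins with ≥2 unique peptides were included. Triplicate HEK293T lysate samples (495 µg) were exposed to fragment at 200 µM or vehicle for 3 h, then to Biotin-Ahx-Ub-VS at 0.5 µM final for 1 h, before NeutrAvidin enrichment of labelled DUBs, LysC and trypsin digestion, and diaPASEF LC-MS/MS.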

[2] = molecular target: T1, USP36 (UniProt Q9P275)
T1 sequence (whole entry): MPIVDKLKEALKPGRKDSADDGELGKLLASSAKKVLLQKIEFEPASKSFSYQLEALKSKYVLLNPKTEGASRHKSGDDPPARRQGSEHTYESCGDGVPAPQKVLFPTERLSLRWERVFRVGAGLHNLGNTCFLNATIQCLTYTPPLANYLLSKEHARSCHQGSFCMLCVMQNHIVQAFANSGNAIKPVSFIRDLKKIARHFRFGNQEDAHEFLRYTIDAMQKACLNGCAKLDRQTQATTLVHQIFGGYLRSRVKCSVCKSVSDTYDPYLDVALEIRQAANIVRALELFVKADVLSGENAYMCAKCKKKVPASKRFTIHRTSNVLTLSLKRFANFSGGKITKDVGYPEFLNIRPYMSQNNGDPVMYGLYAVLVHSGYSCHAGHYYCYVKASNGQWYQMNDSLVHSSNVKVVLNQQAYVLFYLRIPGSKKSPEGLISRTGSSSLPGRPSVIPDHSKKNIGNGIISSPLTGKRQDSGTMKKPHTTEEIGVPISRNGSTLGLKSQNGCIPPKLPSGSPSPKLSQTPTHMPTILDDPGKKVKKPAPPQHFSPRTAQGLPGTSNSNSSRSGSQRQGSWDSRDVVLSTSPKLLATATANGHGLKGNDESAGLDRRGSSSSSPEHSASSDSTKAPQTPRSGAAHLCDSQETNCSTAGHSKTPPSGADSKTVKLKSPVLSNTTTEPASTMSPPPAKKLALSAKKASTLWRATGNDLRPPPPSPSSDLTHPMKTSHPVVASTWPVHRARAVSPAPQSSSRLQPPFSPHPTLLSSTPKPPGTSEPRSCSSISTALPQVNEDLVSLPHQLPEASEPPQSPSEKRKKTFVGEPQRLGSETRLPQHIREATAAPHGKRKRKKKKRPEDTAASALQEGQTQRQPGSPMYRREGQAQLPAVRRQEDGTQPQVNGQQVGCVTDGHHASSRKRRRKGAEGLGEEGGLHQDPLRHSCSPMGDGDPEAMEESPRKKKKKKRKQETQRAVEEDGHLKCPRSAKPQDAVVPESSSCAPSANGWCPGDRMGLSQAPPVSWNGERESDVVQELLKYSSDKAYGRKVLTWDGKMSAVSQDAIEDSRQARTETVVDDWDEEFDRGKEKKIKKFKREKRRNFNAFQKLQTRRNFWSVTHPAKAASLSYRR
Procedure, shortened: as §1

[3] = molecular target: T2, USP38 (UniProt Q8NB14)
T2 sequence (whole entry): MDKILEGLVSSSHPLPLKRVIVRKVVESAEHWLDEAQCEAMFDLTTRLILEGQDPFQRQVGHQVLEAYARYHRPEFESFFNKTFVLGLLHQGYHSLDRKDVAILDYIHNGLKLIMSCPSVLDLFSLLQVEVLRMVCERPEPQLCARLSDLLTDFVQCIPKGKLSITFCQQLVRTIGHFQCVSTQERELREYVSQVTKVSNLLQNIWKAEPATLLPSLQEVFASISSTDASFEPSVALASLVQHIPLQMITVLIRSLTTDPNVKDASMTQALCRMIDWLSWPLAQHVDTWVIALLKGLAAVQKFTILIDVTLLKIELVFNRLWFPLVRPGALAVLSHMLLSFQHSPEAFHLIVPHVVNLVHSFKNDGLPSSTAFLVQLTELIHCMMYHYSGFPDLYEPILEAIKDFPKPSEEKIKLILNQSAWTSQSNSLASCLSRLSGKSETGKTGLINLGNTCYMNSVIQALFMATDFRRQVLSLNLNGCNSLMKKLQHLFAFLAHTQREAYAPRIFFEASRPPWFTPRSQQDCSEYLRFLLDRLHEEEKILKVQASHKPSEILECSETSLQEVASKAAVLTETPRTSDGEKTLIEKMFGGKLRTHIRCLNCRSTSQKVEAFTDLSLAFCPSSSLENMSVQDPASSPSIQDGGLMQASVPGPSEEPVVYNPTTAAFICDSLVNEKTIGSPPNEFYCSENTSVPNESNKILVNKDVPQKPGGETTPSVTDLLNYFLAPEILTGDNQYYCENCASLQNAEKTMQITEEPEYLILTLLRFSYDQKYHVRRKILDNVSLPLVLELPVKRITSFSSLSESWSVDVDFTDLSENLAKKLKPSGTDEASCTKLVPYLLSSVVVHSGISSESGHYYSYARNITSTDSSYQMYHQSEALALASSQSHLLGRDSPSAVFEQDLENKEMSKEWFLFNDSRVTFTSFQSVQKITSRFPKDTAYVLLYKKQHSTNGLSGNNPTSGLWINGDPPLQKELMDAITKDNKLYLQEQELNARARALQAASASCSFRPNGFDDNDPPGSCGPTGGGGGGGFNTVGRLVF
Procedure, shortened: as §1

[4] = molecular target: T3, USP39 (UniProt Q53GS9)
T3 sequence (whole entry): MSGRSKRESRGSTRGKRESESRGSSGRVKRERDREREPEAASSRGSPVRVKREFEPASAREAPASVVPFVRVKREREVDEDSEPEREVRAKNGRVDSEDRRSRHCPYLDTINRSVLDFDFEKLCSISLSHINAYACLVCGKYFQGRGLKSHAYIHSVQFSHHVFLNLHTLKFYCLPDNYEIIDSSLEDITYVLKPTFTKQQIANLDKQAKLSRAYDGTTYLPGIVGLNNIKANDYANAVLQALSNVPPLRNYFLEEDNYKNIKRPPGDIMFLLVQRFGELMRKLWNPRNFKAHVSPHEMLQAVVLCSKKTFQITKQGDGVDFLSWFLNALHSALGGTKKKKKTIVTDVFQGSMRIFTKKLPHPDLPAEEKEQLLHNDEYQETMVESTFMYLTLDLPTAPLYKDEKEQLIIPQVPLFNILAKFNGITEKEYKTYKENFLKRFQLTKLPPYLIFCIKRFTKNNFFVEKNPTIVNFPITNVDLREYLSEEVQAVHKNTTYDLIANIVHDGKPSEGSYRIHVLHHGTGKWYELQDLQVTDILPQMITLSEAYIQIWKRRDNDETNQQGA
Procedure, shortened: as §1

[5] = molecular target: T4, USP4 (UniProt Q13107)
T4 sequence (whole entry): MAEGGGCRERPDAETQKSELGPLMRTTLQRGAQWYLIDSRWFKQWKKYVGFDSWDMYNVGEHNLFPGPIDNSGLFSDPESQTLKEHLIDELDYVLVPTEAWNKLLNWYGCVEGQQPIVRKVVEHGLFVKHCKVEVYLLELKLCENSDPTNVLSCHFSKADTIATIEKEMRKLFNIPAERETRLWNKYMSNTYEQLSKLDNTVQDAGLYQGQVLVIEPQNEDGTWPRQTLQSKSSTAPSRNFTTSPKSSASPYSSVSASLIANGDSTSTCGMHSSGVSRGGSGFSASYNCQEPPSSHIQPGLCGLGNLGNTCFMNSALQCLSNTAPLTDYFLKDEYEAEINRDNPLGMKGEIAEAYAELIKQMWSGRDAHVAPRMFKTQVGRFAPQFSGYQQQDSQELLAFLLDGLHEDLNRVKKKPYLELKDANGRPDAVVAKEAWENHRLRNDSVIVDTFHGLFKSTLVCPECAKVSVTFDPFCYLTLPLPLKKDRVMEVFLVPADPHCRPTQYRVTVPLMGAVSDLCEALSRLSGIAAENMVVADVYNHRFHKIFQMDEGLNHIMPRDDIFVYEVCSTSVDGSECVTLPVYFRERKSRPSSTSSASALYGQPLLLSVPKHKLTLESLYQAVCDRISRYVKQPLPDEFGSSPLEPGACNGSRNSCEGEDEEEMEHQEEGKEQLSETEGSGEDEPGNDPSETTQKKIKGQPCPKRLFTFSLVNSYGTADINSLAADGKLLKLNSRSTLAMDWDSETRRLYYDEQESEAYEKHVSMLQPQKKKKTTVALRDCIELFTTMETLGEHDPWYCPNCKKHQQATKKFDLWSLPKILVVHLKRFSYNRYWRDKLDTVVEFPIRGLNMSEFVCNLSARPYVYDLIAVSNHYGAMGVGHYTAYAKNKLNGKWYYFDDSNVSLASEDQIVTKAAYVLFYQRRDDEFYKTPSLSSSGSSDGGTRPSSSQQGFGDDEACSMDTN
Procedure, shortened: as §1

Measured: log2 ratio of Biotin-Ahx-Ub-VS probe labelling

USP34, sequence (Q70CQ2 whole entry, the tested form may be a part): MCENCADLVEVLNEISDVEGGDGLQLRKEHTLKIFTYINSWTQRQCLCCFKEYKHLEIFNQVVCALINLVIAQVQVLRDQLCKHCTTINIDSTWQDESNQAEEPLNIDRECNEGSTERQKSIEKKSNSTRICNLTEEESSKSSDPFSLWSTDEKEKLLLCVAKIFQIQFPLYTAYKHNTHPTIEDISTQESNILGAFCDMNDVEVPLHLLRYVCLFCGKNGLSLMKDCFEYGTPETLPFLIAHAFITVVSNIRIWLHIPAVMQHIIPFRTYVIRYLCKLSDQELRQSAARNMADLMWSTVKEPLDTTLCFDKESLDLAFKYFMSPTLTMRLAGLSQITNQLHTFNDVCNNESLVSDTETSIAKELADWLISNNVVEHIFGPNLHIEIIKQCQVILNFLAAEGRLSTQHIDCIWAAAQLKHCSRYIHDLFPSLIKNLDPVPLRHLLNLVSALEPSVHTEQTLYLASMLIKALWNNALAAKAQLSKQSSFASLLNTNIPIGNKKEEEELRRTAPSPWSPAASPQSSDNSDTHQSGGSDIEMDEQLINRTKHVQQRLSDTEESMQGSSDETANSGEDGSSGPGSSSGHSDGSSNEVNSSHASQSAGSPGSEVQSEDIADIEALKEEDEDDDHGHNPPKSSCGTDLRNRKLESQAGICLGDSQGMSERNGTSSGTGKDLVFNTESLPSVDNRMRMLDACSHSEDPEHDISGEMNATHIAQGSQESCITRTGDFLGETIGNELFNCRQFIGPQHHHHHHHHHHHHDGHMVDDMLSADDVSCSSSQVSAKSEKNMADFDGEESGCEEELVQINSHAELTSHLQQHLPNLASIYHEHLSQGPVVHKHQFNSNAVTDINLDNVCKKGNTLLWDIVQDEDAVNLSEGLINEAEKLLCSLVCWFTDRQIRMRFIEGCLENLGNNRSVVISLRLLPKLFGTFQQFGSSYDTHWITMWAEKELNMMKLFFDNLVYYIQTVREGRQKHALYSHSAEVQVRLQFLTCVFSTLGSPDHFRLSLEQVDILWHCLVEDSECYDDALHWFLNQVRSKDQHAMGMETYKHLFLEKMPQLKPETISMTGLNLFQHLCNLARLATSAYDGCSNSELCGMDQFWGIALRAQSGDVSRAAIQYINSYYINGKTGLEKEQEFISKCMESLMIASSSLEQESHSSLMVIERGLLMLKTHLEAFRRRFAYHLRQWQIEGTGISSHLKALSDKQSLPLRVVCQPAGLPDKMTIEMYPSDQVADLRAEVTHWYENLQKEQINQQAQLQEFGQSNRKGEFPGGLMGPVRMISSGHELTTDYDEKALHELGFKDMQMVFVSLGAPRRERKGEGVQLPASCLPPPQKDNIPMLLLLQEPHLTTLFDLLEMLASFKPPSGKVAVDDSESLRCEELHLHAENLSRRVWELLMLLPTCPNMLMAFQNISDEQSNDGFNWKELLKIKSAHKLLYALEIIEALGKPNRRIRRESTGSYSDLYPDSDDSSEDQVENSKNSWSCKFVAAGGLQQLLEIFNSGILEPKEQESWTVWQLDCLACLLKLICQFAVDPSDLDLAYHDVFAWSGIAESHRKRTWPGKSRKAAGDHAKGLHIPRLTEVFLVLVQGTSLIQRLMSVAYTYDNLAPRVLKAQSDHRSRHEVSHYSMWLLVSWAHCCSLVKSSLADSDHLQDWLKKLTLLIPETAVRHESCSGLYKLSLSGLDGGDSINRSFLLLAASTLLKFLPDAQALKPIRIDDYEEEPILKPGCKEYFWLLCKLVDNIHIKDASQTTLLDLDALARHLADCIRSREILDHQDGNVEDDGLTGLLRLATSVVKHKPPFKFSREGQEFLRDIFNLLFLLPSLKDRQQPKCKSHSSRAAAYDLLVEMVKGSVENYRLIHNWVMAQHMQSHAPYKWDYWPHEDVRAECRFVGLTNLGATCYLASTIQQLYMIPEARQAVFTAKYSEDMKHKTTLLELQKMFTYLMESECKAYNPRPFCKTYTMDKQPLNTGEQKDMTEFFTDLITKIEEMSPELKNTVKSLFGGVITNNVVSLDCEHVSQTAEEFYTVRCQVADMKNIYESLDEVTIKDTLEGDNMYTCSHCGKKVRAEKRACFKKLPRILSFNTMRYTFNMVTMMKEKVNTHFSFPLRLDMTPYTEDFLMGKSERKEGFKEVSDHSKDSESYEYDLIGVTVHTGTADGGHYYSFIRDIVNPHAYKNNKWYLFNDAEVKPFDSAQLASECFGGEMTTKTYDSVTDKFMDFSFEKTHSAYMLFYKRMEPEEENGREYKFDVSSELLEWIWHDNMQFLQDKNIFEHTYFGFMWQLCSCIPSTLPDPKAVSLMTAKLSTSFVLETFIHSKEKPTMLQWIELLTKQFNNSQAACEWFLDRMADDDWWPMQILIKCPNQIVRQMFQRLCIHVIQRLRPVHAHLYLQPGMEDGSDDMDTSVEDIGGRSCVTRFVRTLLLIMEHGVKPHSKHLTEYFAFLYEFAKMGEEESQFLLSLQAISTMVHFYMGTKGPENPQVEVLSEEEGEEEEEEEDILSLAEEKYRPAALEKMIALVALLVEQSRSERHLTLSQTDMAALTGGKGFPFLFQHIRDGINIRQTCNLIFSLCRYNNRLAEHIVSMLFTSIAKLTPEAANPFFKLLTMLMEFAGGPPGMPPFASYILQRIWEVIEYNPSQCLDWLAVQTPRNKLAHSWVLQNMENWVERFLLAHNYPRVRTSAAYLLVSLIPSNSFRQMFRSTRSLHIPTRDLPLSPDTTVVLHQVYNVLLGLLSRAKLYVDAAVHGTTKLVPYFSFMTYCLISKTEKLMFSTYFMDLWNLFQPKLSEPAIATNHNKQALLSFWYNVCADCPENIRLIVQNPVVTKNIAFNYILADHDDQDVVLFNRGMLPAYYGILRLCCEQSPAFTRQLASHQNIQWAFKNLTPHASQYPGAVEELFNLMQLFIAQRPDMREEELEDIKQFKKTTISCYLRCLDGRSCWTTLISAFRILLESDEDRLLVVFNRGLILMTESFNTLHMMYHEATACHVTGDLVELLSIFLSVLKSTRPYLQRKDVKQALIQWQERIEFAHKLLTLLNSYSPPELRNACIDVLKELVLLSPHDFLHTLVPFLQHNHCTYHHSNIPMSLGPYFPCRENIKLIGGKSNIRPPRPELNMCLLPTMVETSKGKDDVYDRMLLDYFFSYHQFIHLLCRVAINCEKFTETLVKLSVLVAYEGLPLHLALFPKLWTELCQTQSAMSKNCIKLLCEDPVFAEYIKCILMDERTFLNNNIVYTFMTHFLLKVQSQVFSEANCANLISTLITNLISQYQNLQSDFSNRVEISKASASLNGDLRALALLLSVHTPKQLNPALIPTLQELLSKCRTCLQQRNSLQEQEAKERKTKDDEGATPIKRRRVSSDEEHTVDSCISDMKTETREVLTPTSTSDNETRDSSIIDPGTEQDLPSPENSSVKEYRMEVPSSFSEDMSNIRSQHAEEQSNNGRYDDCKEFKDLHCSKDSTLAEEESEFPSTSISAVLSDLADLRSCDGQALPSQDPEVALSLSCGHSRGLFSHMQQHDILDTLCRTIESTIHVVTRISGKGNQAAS

Cl.O=C(CCl)N1CCc2ncncc2C1
inactive: [1] -0.136 | [2] 0.0811 | [3] -0.0489 | [4] 0.321 | [5] -0.201
